# Experimental data published in PubChem BioAssay AID463173 (ICCB-Longwood Screening Facility, Harvard Medical School, 2010).
# In all, about 52,000 compounds went through this assay and about 4,300 (8.3%) were called active. The entries come from a sample that favours actives as a whole. A number with no mark means an inactive call. No stated cut-off is given here; in the data, active means survival mostly below about 52% (no sharp cut-off); inactive means mostly above about 56%.
# System: DeltatarO mutant
# Assay: growth inhibition of S. aureus wild type versus tarO mutant, primary screen, teichoic acid synthesis inhibitors, RN4220, OD600 (AID 463173)
# Conditions: OD600, 18 h, active compounds read low, screened at 18.75 µg/mL (by protocol)
row,Compound,survival
1,Cc1ccc(NC(=O)CCn2c(=O)c3cccn3c3ccccc32)cc1C,46% (active)
2,O=C(Cn1c(-c2ccccc2)noc1=O)Nc1cccc(Cl)c1Cl,98%
3,CCCCNC(=O)CSc1nc2cc3c(cc2c(=O)n1Cc1ccc(C(=O)NCCc2ccc(OC)c(OC)c2)cc1)OCO3,85%
4,CCOc1ccc(Nc2c(S(=O)(=O)c3ccccc3)cnc3ccc(F)cc23)cc1,92%
5,COc1ccc(-c2nc3n(n2)C(c2ccccc2F)C(C(=O)Nc2cccnc2)=C(C)N3)cc1OC (stereo not drawn),81%
6,CCOc1ccccc1N1CC(c2nc3ccccc3n2CCOc2ccccc2OC)CC1=O (stereo not drawn),95%
7,O=c1[nH]c(SCc2ccccc2)nc2c1CCCC2,57%
8,O=C(Nc1ccc2oc(-c3ccc(Br)cc3)nc2c1)c1cc2ccccc2o1,55%
9,Cc1cccc(NC(=O)CN2C(=O)C3(SCC(=O)N3c3ccccc3)c3ccccc32)c1 (stereo not drawn),123%
10,CCc1cccc(CC)c1NC(=O)c1c(C)oc2ccc(O)c(CN3CCCC3)c12,113%
11,Cc1ccc(NC(=O)CSc2nccn2Cc2ccco2)cc1Cl,87%
12,CCc1ccccc1NC(=O)Cn1c(SCc2ccc(F)cc2)nc2ccncc21,36% (active)
13,CCOc1cccc(C(=O)N(Cc2ccc(CC)cc2)C2CCS(=O)(=O)C2)c1 (stereo not drawn),149%
14,CC(C)c1ccc(Nc2ncnc3onc(-c4ccc(F)cc4)c23)cc1,80%
15,COC(=O)c1ccccc1NC(=O)CSc1n[nH]c(CC(C)C)n1,47%
16,Cc1ccc(NC(=O)Cn2c(=O)n(-c3ccc(CC(=O)NCC4CCCO4)cc3)c(=O)c3ccccc32)cc1 (stereo not drawn),95%
17,O=C(Cn1ccn(-c2ccc(F)cc2)c(=O)c1=O)Nc1ccc(F)cc1,60%
18,CCc1ccccc1NC(=O)Cn1nc2c3cc(F)ccc3n(Cc3cccc(C)c3)cc-2c1=O,84%
19,CCC(c1nnnn1CCOC)N(Cc1cc2ccc(OC)cc2[nH]c1=O)C1CCCC1 (stereo not drawn),92%
20,CCC(C(=O)Nc1cc(OC)cc(OC)c1)n1nc(-c2ccc(C)c(C)c2)ccc1=O (stereo not drawn),75%
21,CCOc1ccc(CCNC(=O)NCc2noc3ccc(C)cc23)cc1,74%
22,COc1ccc(CNC(=O)C2CCN(c3nc4ccccc4[nH]3)CC2)cc1OC,55%
23,CCOc1ccc(NC(=O)CSc2ccc3ccccc3n2)cc1,67%
24,Cc1ccc(NC(=O)/C(C#N)=C/c2cc(C)n(-c3ccc(F)cc3)c2C)cc1C,65%

row,Compound,survival
1,CCc1cccc(NC(=O)CN(c2ccc(C)c(C)c2)S(=O)(=O)c2ccsc2C(=O)OC)c1,-5% (active)
2,COC(=O)Cn1c(C2CC(=O)N(c3c(C)cccc3C)C2)nc2ccccc21 (stereo not drawn),58%
3,CC1CCN(S(=O)(=O)c2ccc3c(c2)oc(=O)n3CC(=O)O)CC1,0% (active)
4,Cc1ccc(NC(=O)Cn2c(=O)oc3cc(S(=O)(=O)N4CCCCC4)ccc32)c(C)c1,81%
5,CCn1cc2nc(SCC(=O)Nc3ccc(C)cc3)n(Cc3ccc(C)cc3)c(=O)c2n1,69%
6,Cc1cc(C)c(NC(=O)CCN2C(=O)c3ccccc3Sc3ncccc32)c(C)c1,106%
7,c1ccc2c(c1)[nH]c1nc(NN=C3CCC(=NNc4nnc5c(n4)[nH]c4ccccc45)CC3)nnc12,93%
8,O=C(NCCc1nc2ccccc2n1Cc1ccc(Cl)cc1)c1ccccc1,72%
9,CCCNC(=O)N(C)c1ncnnc1NC,98%
10,COc1ccccc1OCCSc1nc(-c2ccc(C(C)(C)C)cc2)nc2cc(=O)[nH]n12,49%
11,Cc1ccc(F)c(NC(=O)Nc2ccc3snnc3c2)c1,97%
12,CCOC(=O)c1c(C)n(C(=O)c2ccco2)c(=O)n1C(=O)c1ccco1,73%
13,COc1ccc(Cn2ccc3nc(C)c(C(=O)Nc4ccc(F)cc4)cc3c2=O)cc1,20% (active)
14,COc1ccccc1NS(=O)(=O)c1cn(C)c(C)n1,37% (active)
15,COc1ccc(C2CC(=O)N(Cc3ccc(F)cc3)c3ccccc3S2)cc1 (stereo not drawn),28% (active)
16,CCOc1ccc(N(Cc2ccccc2)C(=O)c2nc(S(C)(=O)=O)ncc2Cl)cc1,24% (active)
17,O=C(Nc1ccc(-c2nc3ccccc3s2)c(O)c1)c1ccc(Br)cc1,87%
18,CC(NC(=O)c1ccc2c(c1)N(Cc1ccc(Cl)cc1)C(=O)c1ccccc1S2=O)c1ccccc1 (stereo not drawn),73%
19,O=C(COCc1cc(-c2ccco2)on1)Nc1cc(Cl)ccc1O,0% (active)
20,Cc1ccc(NC(=O)Cn2nc(-c3ccc(Cl)cc3)c3ccccc3c2=O)cc1,38% (active)
21,CCOCCCNC(=O)c1ccc(-n2c(-c3ccccc3)cc3c2CCCC3)cc1,69%
22,CCOC(=O)c1ccccc1NC(=O)CSc1nnc(CC)n2c1cc1occc12,63%
23,O=C(NCCCN1CCCCC1)c1sc2ncccc2c1-n1cccc1,92%
24,COc1ccccc1N1CCN(S(=O)(=O)CCNC(=O)COc2ccccc2F)CC1,83%

row,Compound,survival
1,CCCCc1nn2c(=O)cc(COC(=O)c3ccccc3NC(=O)C3CCCCC3)nc2s1,71%
2,CCCCN(Cc1ccco1)C(=O)c1cc2c(s1)-c1c(C)cccc1OC2,-2% (active)
3,Cc1cccc(OCC(=O)Nc2ccc3c(c2)N(C)C(=O)c2ccccc2S3)c1,73%
4,Cc1cccc(-c2nc(CSc3nncn4c3cc3sccc34)c(C)o2)c1,75%
5,CCc1ccccc1N(CC)C(=O)C1CCN(c2ncnc3c2nc2n3CCCCC2)CC1,83%
6,COc1ccc(NC(=O)CN2C(=O)C(c3ccccc3)=NC23CCC(C)CC3)cc1Cl (stereo not drawn),73%
7,CCc1ccc(-n2c(CCC(=O)O)ccc2-c2ccc(F)cc2)cc1,29% (active)
8,Cc1ccccc1C(=O)Nc1nc2c(s1)CC(C(C)(C)C)CC2 (stereo not drawn),115%
9,Cc1c(Cl)cccc1-n1ncc(C(=O)N2CCOCC2)c1C1CCN(C(=O)OC(C)(C)C)CC1,103%
10,Cc1cn2c(=O)cc(COc3ccc(Cl)cc3)nc2s1,53%
11,COc1ccccc1-c1nc(CNC(=O)Nc2ccccc2)c(C)o1,98%
12,CCCCN1C(C(=O)c2ccccc2)=C(OC(C)=O)c2ccccc2S1(=O)=O,-4% (active)
13,CCOC(=O)c1scc(-c2ccc(C)cc2)c1S(=O)(=O)Nc1ccc(OC)c(Cl)c1,77%
14,CS(=O)(=O)NCCc1csc2nc(-c3ccccc3)nn12,-2% (active)
15,CCOc1ccc(S(=O)(=O)N(CC(=O)NCCc2ccc(OC)cc2)c2ccccc2)cc1,92%
16,c1ccc2c(c1)[nH]c1c(N3CCOCC3)ncnc12,68%
17,COc1ccc(CCN2C(=O)c3[nH]nc(-c4ccccc4O)c3C2c2ccc(OC)c(OC)c2)cc1 (stereo not drawn),45% (active)
18,C=CCN=C1SC(C)C(=O)N1S(=O)(=O)c1ccccc1 (stereo not drawn),57%
19,CCOC(=O)c1c(C)[nH]c(C)c1S(=O)(=O)N1CCC(C(=O)Nc2ccc(C)c(Cl)c2)CC1,79%
20,Cn1c(CNc2nc(-c3ccccc3)cs2)nnc1SCC(=O)OC1CCCCC1,73%
21,Cc1oc2ncn(CC(C)C)c(=O)c2c1C(=O)NCCCN1CCCCC1,101%
22,CCC(CC)c1nc2ccccc2c(=O)[nH]1,98%
23,CCOC(=O)c1cnc2ccc(Cl)cc2c1Nc1ccc(OCC)cc1,-5% (active)
24,COc1ccc(C(=O)Nc2cccc(OCc3cc(=O)n4c5c(sc4n3)CCCC5)c2)cc1OC,53%

row,Compound,survival
1,O=C(Cc1ccccc1)Nc1c(C(=O)N2CCN(c3ccc(F)cc3)CC2)oc2ccccc12,49%
2,O=c1ccc(-c2ccccc2)nn1Cc1c(F)cccc1Cl,55%
3,CCCCNC(=O)c1cnc2c(-c3ccc(OCC)c(OCC)c3)c(C)nn2c1-c1ccccc1,73%
4,Cc1cccc(C)c1NC(=O)C(=O)NCC(c1ccc2c(c1)OCO2)N1CCN(C)CC1 (stereo not drawn),88%
5,O=C(O)CCn1nnc(-c2cccs2)n1,103%
6,Cc1ccc(-n2c(SCCC(C)C)nc3sc4c(c3c2=O)CC(C)(C)OC4)cc1,49%
7,CCCNC(=O)C1CCN(Cc2cc3ccccc3n2Cc2ccccc2)CC1,87%
8,CCOc1ccc(CC(=O)NCCc2csc(-c3ccc(Cl)cc3)n2)cc1,67%
9,O=C(NCC(c1cccnc1)N1CCc2ccccc2C1)C(=O)Nc1ccc(F)cc1F (stereo not drawn),107%
10,CC(C)CNS(=O)(=O)c1ccc(N2CCCCS2(=O)=O)cc1,82%
11,CC(C)(C)c1ccc(C(=O)N2CCC(C(=O)O)CC2)cc1,68%
12,CCCn1c2ccccc2c2cnn(CC(=O)NCCc3ccc(OCC)cc3)c(=O)c21,-5% (active)
13,COc1ccc(Cl)cc1NC(=O)CSc1ccc(-c2sc(C)nc2C)nn1,105%
14,Cc1ccc(S(=O)(=O)NCCc2nnc3ccc(SCc4ccc(F)cc4)nn23)cc1,112%
15,O=C1CN(C(=O)c2ccc(S(=O)(=O)N3CCCCC3)cc2)C(c2ccc(F)cc2)c2cc(Br)ccc2N1 (stereo not drawn),77%
16,Cn1nnnc1SCCCNCc1ccccc1OCc1ccc(F)cc1,57% (active)
17,CC(C)NC(=O)C1CC(c2ccc(Cl)cc2)=NO1 (stereo not drawn),84%
18,O=C(NC(CO)C(=O)O)c1ccncc1 (stereo not drawn),94%
19,O=C(NC(=O)c1ccc(F)cc1)Nc1ccc(-c2cc(C(F)(F)F)nn2-c2ccccc2)cc1,61%
20,Cc1cc(C)cc(-n2ccnc2SCC(=O)Nc2nc3ccc(C)cc3s2)c1,52% (active)
21,Cc1ccc(C(=O)CSc2nc(-c3ccccc3)nc3c2CCCC3)c(C)c1,47%
